Source: PubChem BioAssay AID710 (SRMLSC, 2007)
Out of some 98,000 compounds screened, about 150 (0.15%) were called active.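 The calls were made as follows: active = growth inhibition above about 50% at one test dose (limit read from the data); inactive = the rest.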 Many of the other results were omitted from the sample, so actives are more common in it than they were.

Assay: antibacterial activity against E. coli BW25113 – strain BW25113, expanded library, OD600, primary screen (AID 710);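 also: growth measured after 20 h incubation at 37 °C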
Details: OD600 absorbance, at 100 µM, hits give high values
For `O=C(NCC1CCCO1)/C(=C\c1ccco1)NC(=O)c1ccccc1` (configuration not stated), the growth inhibition was -5% (inactive).
For `COc1ccc(/C(N)=N/OC(=O)Oc2ccccc2)cc1`, the growth inhibition was -14% (inactive).
In the case of `Cc1ccc(-c2nnc(-n3nnc4ccccc43)c3ccccc23)cc1`, the growth inhibition is reported as -7% (inactive).
For `O=C(c1ccc2c(c1)OCO2)N1CCN(C(=O)c2ccco2)CC1`, the growth inhibition was 2% (inactive).
With `C=CCn1c(SCC(=O)c2ccc(Br)cc2)nnc1C(C)NC(=O)Cc1ccc(OC)cc1` (configuration not stated) the growth inhibition was 4% (inactive).
With `CCOc1ccc(OCC)c(-c2c(=O)n(OCc3ccc(Cl)cc3)c3ccccc3[n+]2[O-])c1` the growth inhibition was -15% (inactive).
For `Cc1cc(-c2ccccc2)nc(N2CCC(C(=O)NC34CC5CC(CC(C5)C3)C4)CC2)n1`, the growth inhibition was -9% (inactive).
With `CC(C)(C)c1ccc(OC2=CS(=O)(=O)c3ccccc32)cc1` the growth inhibition was -3% (inactive).
In the case of `O=C(c1ccccc1)C(Cn1cncn1)C(Sc1ccccc1)c1ccccc1` (configuration not stated), the growth inhibition is reported as -9% (inactive).
In the case of `CCc1cc(C(c2ccccc2OC)N2CCOCC2)c(NC(=O)c2ccccc2)s1` (configuration not stated), the growth inhibition is reported as -3% (inactive).
In the case of `Cn1c(-c2sc3cc(C(F)(F)F)cnc3c2-c2ccccc2)n[nH]c1=S`, the growth inhibition is reported as -2% (inactive).
In the case of `O=C(CNC(=O)c1ccccc1)NCC(=O)OCc1ccc(Cl)cc1`, the growth inhibition is reported as 1% (inactive).
In the case of `CCOc1ccccc1C(=O)NCCCn1ccnc1`, the growth inhibition is reported as 10% (inactive).
With `CC(C)c1ccc(C(=O)NCCCc2ccccc2)cc1` the growth inhibition was 1% (inactive).
With `CCOC(=O)C1=C(CN2CCc3ccccc32)NC(=O)NC1c1ccc(Cl)cc1` (configuration not stated) the growth inhibition was -2% (inactive).
With `COc1ccc(-c2c(C(C)=O)c(C)nc3sc4c(=O)n(-c5ccc(C)cc5)nnc4c23)cc1` the growth inhibition was -14% (inactive).
In the case of `COC(=O)c1c(CCl)noc1C(=O)NC(C)C`, the growth inhibition is reported as 1% (inactive).
In the case of `Cc1cc(C)c2cc(CN(Cc3nnnn3Cc3ccc(F)cc3)C3CCCC3)c(=O)[nH]c2c1`, the growth inhibition is reported as -11% (inactive).
In the case of `Cc1nonc1NC(=O)c1ccccc1Br`, the growth inhibition is reported as -2% (inactive).
For `Cn1sc(NC(=O)c2ccccc2)nc1=O`, the growth inhibition was -5% (inactive).
For `O=c1[nH]n(-c2cccc(Cl)c2)c2ncccc12`, the growth inhibition was -6% (inactive).
For `CSC1=N/C(=C\c2ccc3c(c2)OCO3)C(=O)S1`, the growth inhibition was -11% (inactive).
For `COc1ccc(CN2CN(C(C)C)CSC2=S)cc1`, the growth inhibition was 38% (inactive).
For `FC(F)(F)c1cccc(NC(=S)Nc2cccc(Cl)c2)c1`, the growth inhibition was 50% (active).
With `COc1ccc(N2CCN(C(=O)CCc3nc(-c4ccc(C)cc4)no3)CC2)cc1` the growth inhibition was -5% (inactive).
In the case of `Cc1ccc(C)c(N2C(=O)CS/C2=N\NC(=O)c2ccccc2Cl)c1`, the growth inhibition is reported as 1% (inactive).
With `CCCN(Cc1cc2cccc(C)c2[nH]c1=O)S(C)(=O)=O` the growth inhibition was 2% (inactive).
With `Cc1ccc(CNC(=O)COc2ccc(S(=O)(=O)NC(C)C)cc2)cc1` the growth inhibition was 0% (inactive).
With `CSc1ccc(C#N)cc1NC(=O)c1cccc(Cl)c1` the growth inhibition was -8% (inactive).
For `Cc1ccccc1OC/C(O)=C(\C#N)c1nc2ccccc2[nH]1`, the growth inhibition was -10% (inactive).
In the case of `COC(=O)c1sc2ncccc2c1OCc1ccc(Cl)cc1Cl`, the growth inhibition is reported as -14% (inactive).
For `CC1(C)Cc2nc3sc4c(SCC(=O)NC(c5ccccc5)c5ccccc5)ncnc4c3cc2CO1`, the growth inhibition was -10% (inactive).
For `CC(Sc1nnc(Cc2ccc([N+](=O)[O-])cc2)o1)C(N)=O` (configuration not stated), the growth inhibition was 2% (inactive).
In the case of `COc1ccc(C(C#N)Nc2ccc(C)cc2)cc1` (configuration not stated), the growth inhibition is reported as 3% (inactive).
For `CCOC(=O)c1nn(-c2cccc(C)c2)cc1C(=O)c1ccccc1`, the growth inhibition was 5% (inactive).
For `CCN1CCN(c2ccc([N+](=O)[O-])cc2C(=O)c2ccc(Cl)cc2)CC1`, the growth inhibition was 8% (inactive).
With `Cc1ccn(C(CC(=O)c2ccc(Br)cc2)C(=O)O)n1` (configuration not stated) the growth inhibition was 8% (inactive).
In the case of `O=C(CCN1C(=O)c2ccccc2C1=O)Nc1cccc(F)c1`, the growth inhibition is reported as 0% (inactive).
For `CCSc1nc(-c2ccc(OC)cc2)cc(-c2ccc(OC)cc2)c1C#N`, the growth inhibition was -14% (inactive).
In the case of `CSc1ccc(CCNC(=O)C2CCN(c3nnc(-n4cccc4)s3)CC2)cc1`, the growth inhibition is reported as -3% (inactive).
For `CC(C)(C)c1cc2cccnc2n1Cc1ccccc1`, the growth inhibition was 9% (inactive).
With `COC(=O)COc1ccc(S(=O)(=O)Nc2ccc(NC(C)=O)cc2)cc1` the growth inhibition was 0% (inactive).
In the case of `O=[N+]([O-])c1ccccc1OCCCCN1CCCCC1`, the growth inhibition is reported as 8% (inactive).
In the case of `CC(C)Cn1cnc2c1c(=O)n(CC(O)c1ccccc1)c(=O)n2CC(C)C` (configuration not stated), the growth inhibition is reported as 8% (inactive).
With `S=C1SCN(CCN2CCOCC2)CN1Cc1ccccc1` the growth inhibition was 50% (active).
For `Cc1cc(C)c(S(=O)(=O)N2C=CC(C(F)(F)F)=NCC2)c(C)c1`, the growth inhibition was 7% (inactive).
In the case of `CC1CC(C)CN(C/C=C/c2ccccc2[N+](=O)[O-])C1` (configuration not stated), the growth inhibition is reported as -1% (inactive).
